About 1,200 (0.39%) of roughly 310,000 compounds were called active. Not all results are given here. Measured potencies and affinities stand elsewhere. A number with no mark means an inactive call. No rule for the calls is given here.

The term inhibition denotes the drop in the measured response relative to a control, in per cent.

For the experiment, the target named is Large T antigen (Simian virus 40) (UniProt P03070). The experiment can be described thus: SV40 large T antigen inhibitors, biochemical (AID 1903). Particulars: SV40 large T antigen ATPase/helicase inhibition assay; at 20 µM; active compounds read high.
Large T antigen (Simian virus 40), sequence (P03070 whole entry, looked up): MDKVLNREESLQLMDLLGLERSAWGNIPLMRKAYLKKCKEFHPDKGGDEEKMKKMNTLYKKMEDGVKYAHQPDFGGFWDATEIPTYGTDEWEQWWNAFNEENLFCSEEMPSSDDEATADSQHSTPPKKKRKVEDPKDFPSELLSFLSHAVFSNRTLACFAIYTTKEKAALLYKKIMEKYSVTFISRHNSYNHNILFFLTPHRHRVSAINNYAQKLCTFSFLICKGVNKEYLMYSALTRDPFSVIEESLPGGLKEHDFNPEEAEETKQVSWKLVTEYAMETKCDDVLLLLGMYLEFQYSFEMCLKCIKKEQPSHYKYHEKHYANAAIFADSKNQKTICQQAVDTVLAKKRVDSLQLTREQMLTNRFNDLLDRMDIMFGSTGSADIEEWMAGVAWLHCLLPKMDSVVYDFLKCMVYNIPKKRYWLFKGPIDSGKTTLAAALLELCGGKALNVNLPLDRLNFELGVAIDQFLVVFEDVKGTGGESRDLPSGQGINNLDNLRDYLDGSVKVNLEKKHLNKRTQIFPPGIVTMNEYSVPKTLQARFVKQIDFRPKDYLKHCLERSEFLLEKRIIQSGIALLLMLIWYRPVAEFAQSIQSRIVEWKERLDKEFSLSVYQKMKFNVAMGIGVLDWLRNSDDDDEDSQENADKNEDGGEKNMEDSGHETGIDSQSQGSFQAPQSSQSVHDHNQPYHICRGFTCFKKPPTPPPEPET
In the case of `COC(=O)[C@@]12CCCN1[C@H](c1ccc(-c3ccc(F)cc3)cc1)[C@H]1C(=O)N(C)C(=O)[C@H]12`, the inhibition is 5.03%.

For `Cc1ccc(S(=O)(=O)NC(=O)N(CCC#N)Cc2ccccc2)cc1`, the inhibition was 10.3%.

Consider `CC(C)(C)/C(O)=C/c1nc2ccccc2oc1=O`, for which the inhibition was 29.2%.

As to `Cc1ccc(/C(O)=C/c2nc3cc(C)ccc3oc2=O)cc1`, the inhibition was 14.5%. As for `COc1ccc(-c2nc(NC(=O)CSCCO)sc2C)cc1`, the figure is 22.1%.

As to `O=S1(=O)N=C(SCCO)c2ccccc21`, the inhibition was -3.68%. As for `O=C1C(O)=C(O)C(=O)c2ccccc21`, the figure is 5.58%; as for `CCOc1ccc(NC(=S)N(CCN2CCOCC2)Cc2ccc3c(c2)CCCN3CC)cc1`, 18.7%; as for `CCOC(=O)c1[nH]nc(-c2c(O)cc(C)cc2O)c1-c1csc(C)n1`, 6.85%.

In the case of `CCOC(=O)c1oc2cc(O)c(CC)cc2c(=O)c1-c1cscn1`, the inhibition was 7.73%. With `CCCc1cc(-c2[nH]ncc2-c2ccc(C(=O)OCC)o2)c(O)cc1O` the figure was 18.2%; with `CCCc1cc2c(=O)c(-c3cscn3)c(C(=O)OCC)oc2cc1O`, 2.58%.

Take `CN(C)/C=C/C(=O)c1ccc(S(=O)c2ccccc2)cc1` (configuration not stated): the inhibition is 12.1%. With `Cc1cc(/C=N\O)c(C)n1-c1ccncc1` the figure was 7.77%. As to `Cc1cc(/C=C2\NC(=S)NC2=O)c(C)n1-c1cccnc1`, the inhibition is 4.58%.

As for `Cc1cc(/C=C2/NC(=S)NC2=O)c(C)n1-c1cccnc1`, the inhibition is 5.09%.

Take `Cc1cc(/C=C2/NC(=O)NC2=O)c(C)n1-c1ccncc1`: the inhibition was 6.66%. As for `COc1ccc2c(c1)CC/C(=C\c1ccc(OC)c(Cn3nc(C)cc3C)c1)C2=O`, the figure is 10.2%; as for `CCCc1nc(-c2ccccc2)c(-c2ccc(OC)c(OC)c2)c(=O)[nH]1`, 3.66%. As for `O=C(CSc1nnc(CNC(=O)c2cccs2)o1)NC1CCCC1`, the figure is 0.7%; as for `Cc1ccc(C(=O)Cn2nnc(-c3ccccc3)n2)cc1`, 0.94%; as for `O=C(CCS(=O)(=O)c1cccs1)Nc1ccc(C(=O)NC2CCN(Cc3ccccc3)CC2)cc1`, 16.1%. With `O=C(CSCc1c(Cl)cccc1Cl)Nc1ccccc1C(=O)N1CCOCC1` the figure was 6.94%; with `CCOC(=O)c1sc(N)c(C(=O)Nc2ccccc2OC)c1C`, 25.6%. `Cc1ccccc1-n1nnnc1SCC(=O)Nc1ccc(S(=O)(=O)N2CCCC2)cc1`: the inhibition is -7.07%.

Consider `Nc1ccc(-c2nc3ccc([N+](=O)[O-])cc3[nH]2)cc1`, for which the inhibition was 1.62%. Consider `COc1ccc2nc(-c3ccc(N)cc3)[nH]c2c1`, for which the inhibition was 25.1%.

As to `CC1CCN(C(=O)COC(=O)CSc2ccc(C(N)=O)cc2[N+](=O)[O-])CC1`, the inhibition was 18.6%. In the case of `O=C1CCCN1CCNC(=S)Nc1ccccc1`, the inhibition is 1.29%. As for `O=C1CCCN1CCCNC(=S)Nc1ccccc1`, the figure is 14.1%; as for `COCCOC(=O)C1=C(C)NC(=O)NC1c1ccco1` (configuration not stated), 13%; as for `O=C(Nc1ccc(F)cc1)C(=O)C1C(=O)Nc2ccccc21` (configuration not stated), 16.2%. With `Cc1ccc(NC(=O)C(=O)C2C(=O)Nc3ccccc32)cc1` (configuration not stated), the inhibition was 6.13%.

Take `COc1ccc(CC(=O)NCC(=O)N/N=C/c2sccc2C)cc1`: the inhibition was 26.5%. As for `O=S(=O)(c1ccc(NC(=S)N/N=C/c2ccc(N3CCOCC3)cc2)cc1)N1CCOCC1`, the figure is 22.6%. For the molecule `Cc1ccc(S(=O)(=O)N2CCN(CC(=O)N/N=C\c3ccncc3)CC2)cc1`, the inhibition was 22%. For `Cc1ccc(S(=O)(=O)N2CCN(CC(=O)N/N=C\c3ccc(Cl)c([N+](=O)[O-])c3)CC2)cc1`, the inhibition was 19.6%. With `N#Cc1ccc(/C=N/NC(=S)Nc2ccc(S(=O)(=O)N3CCOCC3)cc2)cc1` the figure was 15.2%; with `CCCCN(C(=O)NC(=O)Nc1ccccc1C)S(C)(=O)=O`, 12%. Turning to `COc1ccc(N2C(=O)CSC2c2cccc(F)c2)cc1` (configuration not stated), the inhibition is 9.83%.

`CC1CC(C)(C)NC(=S)N1CCCC(=O)N1CCN(c2ccc(F)cc2)CC1` (configuration not stated): the inhibition was 7.98%. As to `CCOc1cc2c(cc1OCC)C(c1ccccc1OC)OC(=O)C2` (configuration not stated), the inhibition was 2.26%. `COc1ccc(/C=N/Nc2nc3ccccc3[nH]2)cc1OC`: the inhibition was 26.4%.

Consider `COc1cc(/C=N\Nc2nc3ccccc3[nH]2)cc(OC)c1OC`, for which the inhibition is 22.4%. With `Cc1ccc(/C=N/Nc2nc3ccccc3[nH]2)s1` the figure was 18.3%. As for `COc1ccc(/C=N/Nc2nc3ccccc3o2)cc1O`, the figure is 28.6%; as for `C(=N\Nc1nc2ccccc2[nH]1)/c1ccccc1`, 24.9%; as for `COc1cc(/C=N\Nc2nc3ccccc3o2)cc(OC)c1OC`, 12.1%. Consider `COc1ccc(-c2noc(N3CCC(C(=O)NCCCN4CCCCC4)CC3)n2)cc1`, for which the inhibition is 11.4%. With `C/C(=N\NC(=O)c1c(Cl)c(C)nn1C)c1cccc(NC(=O)c2cccc(F)c2)c1` the figure was 27.2%; with `O=C(Cc1ccccc1)NCC(=O)N/N=C/c1cccnc1`, 12.9%. As for `O=C1Nc2ccc(S(=O)(=O)N3CCOCC3)c3cccc1c23`, the figure is 3.61%; as for `CCOC(=O)C1=C(C)NC(=O)C(C(N)=O)C12CCCCC2` (configuration not stated), 4.24%; as for `CN(CCc1ccccn1)C(=O)CCC1CCCN(C(=O)CN2CCCCCC2)C1` (configuration not stated), 16.4%. With `Cc1cccc(Nc2nc3c(S(=O)(=O)c4ccccc4)nnn3c3ccccc23)c1` the figure was 8.95%. In the case of `CCCN1C(=O)/C(=N\OCC(=O)NC23CC4CC(CC(C4)C2)C3)c2ccccc21`, the inhibition is 19.7%.

With `COc1ccc(C2CC(=O)c3cnc(N4CCc5ccccc54)nc3C2)cc1OC` (configuration not stated), the inhibition is 6.12%. With `CCOC(=O)C(CC)n1nc(C)n2c(cc3sccc32)c1=O` (configuration not stated) the figure was 9.17%; with `Cc1cc(N)ccc1-n1c(C)ccc1C`, 15.8%; with `Cc1cc(N)ccc1N1CCCC1`, 11.3%.

Consider `Cc1ccc(CNC(C)(C)CO)cc1`, for which the inhibition was 1.14%. With `Cc1nc(-c2ccccc2O)n(S(=O)(=O)N(C)C)n1` the figure was 12.3%.

(Values after PubChem BioAssay AID1903 (Southern Research Specialized Biocontainment Screening …, 2009).)
